Laboratory results reported in PubChem BioAssay.
Calls of active or inactive are those of the source. Unless noted, no rule for the calls is given here.

What was measured:
[1] = resazurin metabolic signal in HepG2 cells – cell-based, resazurin fluorescence, 24 h, PK04 Diversity Set, profiling panel (AID 1172); conditions: HepG2 viability, higher = more signal
[2] = budding yeast growth changes without added modifier – OD600, strain BY4716, 24 h, basal condition, primary screen (AID 1173); conditions: S. cerevisiae BY4716 growth, OD600, 24 h; higher = more signal, called active from +8 up or from −8 down
[3] = viability profiling in MM1S myeloma cells – cell-based, resazurin fluorescence, basal, 24 h, PK04 Diversity Set, profiling panel (AID 1174); conditions: higher = more signal, called active from +8 up or from −8 down;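 also: MM1S multiple myeloma cell line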
[4] = molecular target: Dihydroorotate dehydrogenase (quinone), mitochondrial (Plasmodium falciparum (isolate 3D7)) (UniProt Q08210); assay: inhibition of P. falciparum DHODH – biochemical, C-terminal His tag, absorbance 600 nm, primary screen (AID 1175); conditions: PfDHODH enzyme, DCIP absorbance 600 nm; higher = more signal, called active from +8 up or from −8 down;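 also: recombinant parasite enzyme with a five histidine tag at its C terminus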
[5] = inhibition of PAO1 biofilm formation – strain PAO1, LB-PBS medium, absorbance 600 nm, primary screen (AID 1176); conditions: P. aeruginosa PAO1 growth/biofilm, A600, 12 h; higher = more signal
[6] = growth modulation of vineyard yeast isolate – strain RM11-1a, OD600, basal, 24 h, primary screen (AID 1177);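 also: cultures grown under basal conditions with no added stressor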; conditions: S. cerevisiae RM11-1a growth, OD600, 24 h; higher = more signal, called active from +8 up or from −8 down
[7] = growth of efflux-deficient E. coli DRC39 – strain DRC39, OD650, 24 h, E. coli filamentation inducers, primary screen (AID 1178);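 also: growth measured as culture turbidity by optical density at 650 nm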; conditions: E. coli DRC39 acrAB, higher = more signal, called active from +8 up or from −8 down
[8] = growth of efflux-deficient E. coli DRC39 – strain DRC39, OD650, 48 h, E. coli filamentation inducers, primary screen (AID 1179);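 also: screen aims at cell division blockers that make cells filament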; conditions: E. coli DRC39 delta-acrAB growth, higher = more signal, called active from +8 up or from −8 down
[9] = viability profiling in RPMI8226 myeloma cells – cell-based, resazurin fluorescence, basal, 24 h, PK04 Diversity Set, profiling panel (AID 1180); conditions: higher = more signal;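 also: RPMI8826 multiple myeloma cell line at 5000 cells per well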
[10] = molecular target: E3 ubiquitin-protein ligase XIAP (Homo sapiens) (UniProt P98170); assay: small molecules binding XIAP protein – biophysical, small-molecule microarray, fluorescence 635 nm, primary screen (AID 1181); conditions: higher = more signal;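 also: score merges 667 nm emission and signal to noise over triplicate slides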
[11] = system: XIP peptide (Xip251-270) binding; assay: XIP fragment 251-270 binding compounds – biochemical, small-molecule microarray, fluorescence 635/667 nm, 0.1 µg/mL protein, primary screen (AID 1182); conditions: fluorescent protein binding, 635 nm, higher = more signal, called active from +8 up or from −8 down
[12] = system: XIP peptide (Xip251-270); assay: compounds binding XIP fragment 251-270 – biochemical, small-molecule microarray, fluorescence 635/667 nm, 0.5 µg/mL protein, primary screen (AID 1183); conditions: fluorescence 635 nm, higher = more signal
[13] = blood-stage malaria parasite viability loss – strain 3D7, DAPI fluorescence, 100 nL, primary screen (AID 1184);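 also: parasites grown inside human red blood cells in medium with human serum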; conditions: P. falciparum 3D7 growth, 3 d, higher = more signal
[14] = molecular target: Homeobox protein Hox-A13 (Mus musculus) (UniProt Q62424); assay: disruptors of Hoxa13 oligonucleotide interaction – biochemical, fluorescence polarization, labeled oligonucleotide, primary screen (AID 1185); conditions: Hoxa13:DNA binding, 15 min, higher = more signal, called active from +8 up or from −8 down
[15] = blockers of DNA damage checkpoint Chk1 activation – imaging, HeLa, hydroxyurea, phospho-Chk1 antibody, percent positive cells, primary screen (AID 1186); conditions: hydroxyurea-induced phospho-Chk1 immunofluorescence imaging, higher = more signal
[16] = blockers of DNA damage checkpoint Chk1 activation – imaging, HeLa, hydroxyurea, phospho-Chk1 nuclear intensity, primary screen (AID 1187); conditions: hydroxyurea-induced phospho-Chk1 immunofluorescence imaging, higher = more signal

Chain of Homeobox protein Hox-A13 (Mus musculus) (Q62424 whole entry, looked up): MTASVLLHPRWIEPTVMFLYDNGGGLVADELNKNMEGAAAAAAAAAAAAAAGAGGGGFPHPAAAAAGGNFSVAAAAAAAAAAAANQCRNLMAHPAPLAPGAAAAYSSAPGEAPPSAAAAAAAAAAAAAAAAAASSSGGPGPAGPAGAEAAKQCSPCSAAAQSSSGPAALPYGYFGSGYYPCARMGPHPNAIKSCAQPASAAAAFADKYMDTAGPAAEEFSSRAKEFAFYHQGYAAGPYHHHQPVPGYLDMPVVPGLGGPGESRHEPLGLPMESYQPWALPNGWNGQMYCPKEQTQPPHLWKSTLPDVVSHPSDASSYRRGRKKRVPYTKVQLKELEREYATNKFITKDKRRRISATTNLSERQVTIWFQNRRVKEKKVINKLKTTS
Chain of E3 ubiquitin-protein ligase XIAP (Homo sapiens) (P98170 whole entry, looked up, the tested form may be a part): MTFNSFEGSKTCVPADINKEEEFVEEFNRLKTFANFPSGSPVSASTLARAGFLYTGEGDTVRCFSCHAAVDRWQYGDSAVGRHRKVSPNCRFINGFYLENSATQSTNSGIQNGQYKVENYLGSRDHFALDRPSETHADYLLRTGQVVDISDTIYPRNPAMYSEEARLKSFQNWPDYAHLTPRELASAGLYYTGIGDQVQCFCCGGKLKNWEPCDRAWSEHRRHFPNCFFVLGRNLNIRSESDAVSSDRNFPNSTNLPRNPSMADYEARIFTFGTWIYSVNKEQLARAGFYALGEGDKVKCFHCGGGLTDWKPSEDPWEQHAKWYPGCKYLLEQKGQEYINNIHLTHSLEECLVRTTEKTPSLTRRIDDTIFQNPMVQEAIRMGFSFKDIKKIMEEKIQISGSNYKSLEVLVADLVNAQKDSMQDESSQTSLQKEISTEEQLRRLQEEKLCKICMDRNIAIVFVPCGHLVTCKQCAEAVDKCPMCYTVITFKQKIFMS
Chain of Dihydroorotate dehydrogenase (quinone), mitochondrial (Plasmodium falciparum (isolate 3D7)) (Q08210 whole entry, looked up): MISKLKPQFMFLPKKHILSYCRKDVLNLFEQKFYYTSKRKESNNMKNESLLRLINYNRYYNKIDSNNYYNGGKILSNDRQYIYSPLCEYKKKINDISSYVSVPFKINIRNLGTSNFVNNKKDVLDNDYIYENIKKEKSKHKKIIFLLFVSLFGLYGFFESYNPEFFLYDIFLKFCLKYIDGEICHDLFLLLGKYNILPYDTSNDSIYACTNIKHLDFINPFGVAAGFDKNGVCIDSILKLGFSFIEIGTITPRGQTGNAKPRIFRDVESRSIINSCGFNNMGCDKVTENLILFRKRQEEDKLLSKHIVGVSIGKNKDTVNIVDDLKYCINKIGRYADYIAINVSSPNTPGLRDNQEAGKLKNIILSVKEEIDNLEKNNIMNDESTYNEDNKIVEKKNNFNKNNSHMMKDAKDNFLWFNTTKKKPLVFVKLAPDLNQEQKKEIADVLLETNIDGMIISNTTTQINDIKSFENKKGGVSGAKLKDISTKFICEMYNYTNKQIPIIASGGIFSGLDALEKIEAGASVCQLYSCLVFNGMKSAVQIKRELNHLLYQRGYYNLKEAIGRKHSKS

Structure (SMILES) | z-score [1] | z-score [2] | z-score [3] | composite z-score [4] | z-score [5] | z-score [6] | z-score [7] | z-score [8] | z-score [9] | composite z-score [10] | composite z-score [11] | composite z-score [12] | z-score [13] | z-score [14] | z-score [15] | z-score [16]
CCCc1cc2c(n1Cc1cc(F)cc(F)c1)C(C)C1CN(C(=O)c3ccccc3)C(C)(C(=O)OC)C21 (stereo not drawn) | -1.27 | 0.615 (inactive) | -1.65 (inactive) | 0.249 (inactive) | 0.992 (inactive) | 0.223 (inactive) | -0.522 (inactive) | -0.152 (inactive) | -1 | 0.0702 | 0.264 (inactive) | -0.0681 | -1.32 | -2.41 (inactive) | 0.789 (inactive) | 0.0213 (inactive)
COC(=O)[C@@]1(Cc2ccc(F)cc2)[C@H]2c3cc(C(=O)N(C)C)n(Cc4ccc(Cl)c(C(F)(F)F)c4)c3C[C@H]2CN1C(=O)c1ccccc1 | -0.81 | 0.359 (inactive) | -2.72 (inactive) | 0.117 (inactive) | 1.09 (inactive) | -0.285 (inactive) | -1.2 (inactive) | -0.531 (inactive) | -3.26 | 0.929 | -0.512 (inactive) | 0.503 | -1.6 | -2.75 (inactive) | 1.09 (inactive) | 0.528 (inactive)
CN1C=C(C(=O)OCCS(C)(=O)=O)C(C(=O)OCCS(C)(=O)=O)=CC(c2ccc(CO)cc2)=CC1C1CC1 (stereo not drawn) | -0.15 | -1.68 (inactive) | -0.83 (inactive) | -0.524 (inactive) | -0.447 (inactive) | 0.0635 (inactive) | 0.815 (inactive) | 0.63 (inactive) | -0.189 | -0.359 | 0.943 (inactive) | -0.452 | -2.35 | -5.4 (inactive) | -1.15 (inactive) | 0.15 (inactive)
CCOC(=O)C[C@H]1[C@H](OC(=O)c2cc3ccccc3oc2=O)[C@@H](NC(=O)c2ccccc2)c2cc(OCCCO)ccc2N1C(=O)c1ccc2ccccc2n1 | -0.359 | -0.594 (inactive) | -1.04 (inactive) | 0.542 (inactive) | -0.246 (inactive) | -0.5 (inactive) | -0.741 (inactive) | -1.2 (inactive) | -1.16 | -0.28 | -0.0302 (inactive) | 0.503 | -0.566 | -3.63 (inactive) | 0.091 (inactive) | 0.0741 (inactive)
COc1ccc(/C=C/C=O)cc1 | -0.316 | -3.59 (inactive) | -0.998 (inactive) | -0.291 (inactive) | 0.0061 (inactive) | 0.313 (inactive) | 0.154 (inactive) | 0.0154 (inactive) | -0.495 | 0.128 | -0.338 (inactive) | 0.185 | 1.01 | 0.0055 (inactive) | 0.0257 (inactive) | 0.0335 (inactive)
CCCCCCc1nc(-c2cc(C)c(OC)c(C)c2)cc2c1[Si](C(C)C)(C(C)C)OC2 | -0.206 | -1.09 (inactive) | 0.401 (inactive) | -3.17 (inactive) | -0.747 (inactive) | -0.493 (inactive) | 0.615 (inactive) | 0.641 (inactive) | -0.11 | 0.0537 | -0.267 (inactive) | -0.191 | -2.34 | -0.772 (inactive) | -0.157 (inactive) | -0.188 (inactive)
COc1ccc(CCNC(=O)[C@@]2(C)c3ccccc3C(=O)N(C(C)C)[C@H]2c2ccc(CO)cc2)cc1 | -0.848 | -0.51 (inactive) | 0.0132 (inactive) | 0.12 (inactive) | -0.149 (inactive) | -0.54 (inactive) | -0.166 (inactive) | 0.0299 (inactive) | 0.332 | -0.252 | -0.15 (inactive) | 0.388 | -0.57 | -2.77 (inactive) | 0.0394 (inactive) | -0.33 (inactive)
C[N+](C)(C)CCCCNC(=O)[C@H]1C[C@H]2C(=O)N3CCC[C@H]3C(=O)N2[C@H]1c1cccc(OCCO)c1 | -2.49 | 1.43 (inactive) | -1.12 (inactive) | -30.8 (active) | 0.628 (inactive) | 0.647 (inactive) | 0.66 (inactive) | 0.629 (inactive) | -0.951 | 0.261 | 0.265 (inactive) | -0.465 | 1.2 | -2.27 (inactive) | -0.302 (inactive) | -0.124 (inactive)
CCOC(=O)C1=CC[C@@H](c2ccccc2)N(S(=O)(=O)c2ccc(C)cc2)[C@H]1c1ccccc1C | 1.81 | 0.786 (inactive) | 0.336 (inactive) | -0.494 (inactive) | -0.377 (inactive) | -0.59 (inactive) | -0.502 (inactive) | 0.3 (inactive) | 0.686 | -0.0239 | -0.164 (inactive) | 0.291 | -1.71 | -0.813 (inactive) | 0.023 (inactive) | 0.112 (inactive)
OCCCC1=CC(c2cccs2)N(Cc2cc3c(cc2Br)OCO3)CC1 (stereo not drawn) | -0.429 | -2.09 (inactive) | -0.643 (inactive) | -0.966 (inactive) | 0.531 (inactive) | -0.174 (inactive) | -0.341 (inactive) | -0.681 (inactive) | -0.829 | 0.019 | 0.412 (inactive) | 0.435 | -1.82 | -2.36 (inactive) | 0.32 (inactive) | 0.998 (inactive)
C=CCOC(=O)[C@H]1[C@@H]2C(=O)O[C@@H](c3ccccc3)[C@@H](c3ccccc3)N2[C@@H](c2ccc(OCCOC(=O)[C@H]3C[C@H]4C(=O)N[C@@H](CCCC[N+](C)(C)C)C(=O)N4[C@H]3c3ccc(O)cc3)cc2)[C@]12C(=O)Nc1ccc(I)cc12 | -0.427 | -0.154 (inactive) | -0.13 (inactive) | -0.24 (inactive) | -0.379 (inactive) | 0.0102 (inactive) | -0.873 (inactive) | -0.473 (inactive) | -0.078 | 2.28 | 1.7 (inactive) | 0.848 | 0.615 | -2.52 (inactive) | -0.324 (inactive) | -0.62 (inactive)
C=C(C)[C@@H]1CC=C(C(O)C2C=CC3C(=O)N(C)C(=O)C3N2Nc2ccccc2)CC1 (stereo partly drawn) | -0.709 | 0.773 (inactive) | -1.03 (inactive) | 0.849 (inactive) | 0.751 (inactive) | 1.45 (inactive) | -0.683 (inactive) | -0.472 (inactive) | -0.581 | 0.0688 | 0.469 (inactive) | 0.147 | -0.0575 | -4.59 (inactive) | -0.63 (inactive) | -0.968 (inactive)
[N-]=[N+]=Nc1ccccc1[C@H]1OC(c2ccc(OCCCO)cc2)=N[C@@]1(CCS(=O)(=O)c1ccccc1)C(=O)NCC(O)CO (stereo partly drawn) | -0.14 | -0.484 (inactive) | -0.0646 (inactive) | 1.01 (inactive) | 0.854 (inactive) | -0.129 (inactive) | -0.117 (inactive) | -0.878 (inactive) | -0.389 | 0.0727 | -0.193 (inactive) | 0.557 | -1.81 | -4.65 (inactive) | -0.0536 (inactive) | -0.22 (inactive)
C=CCC(OC(C)=O)[C@@H]1[C@@H](N(Cc2cccc3ccccc23)C(=O)c2ccc(-c3ccccc3)cc2)c2cc(OCCCO)ccc2N1C(=O)c1ccc2ccccc2c1 (stereo partly drawn) | 0.256 | 1.04 (inactive) | 0.163 (inactive) | -0.149 (inactive) | 0.845 (inactive) | 0.132 (inactive) | 0.0986 (inactive) | 0.295 (inactive) | 1.23 | 0.0463 | -0.176 (inactive) | 0.0439 | -1.55 | -1.35 (inactive) | 0.145 (inactive) | -0.0284 (inactive)
CCS[C@H]1[C@@H](C(=O)O)[C@H](c2ccc(C)cc2)N(S(=O)(=O)c2ccc(C)cc2)[C@@H]1CC | 0 | 0.788 (inactive) | -0.751 (inactive) | -1.03 (inactive) | 0.257 (inactive) | -0.0137 (inactive) | -0.419 (inactive) | 0.843 (inactive) | -0.702 | -0.167 | 0.458 (inactive) | 0.327 | 0.184 | -2.35 (inactive) | -0.72 (inactive) | -0.307 (inactive)
CO[C@H]1O[C@H](CO)[C@@H](OC(=O)Nc2ccc(Oc3ccccc3)cc2)[C@H](OC(=O)Nc2ccc3c(c2)OCO3)[C@H]1OC(=O)Nc1ccc2c(c1)OCO2 | -0.692 | 0.759 (inactive) | 0.0487 (inactive) | -0.227 (inactive) | 2.07 (inactive) | 1.11 (inactive) | 1.65 (inactive) | 0.0431 (inactive) | 0.404 | -0.0795 | 0.69 (inactive) | 0.891 | -2.33 | -5.25 (inactive) | -0.334 (inactive) | -0.152 (inactive)
COC(=O)[C@@]1(Cc2ccc(OC)cc2)[C@H]2c3cc(C(=O)N(C)C)n(Cc4ccccn4)c3C[C@H]2CN1C(=O)c1ccccc1 | -0.961 | 1.28 (inactive) | -1.24 (inactive) | 1.02 (inactive) | 0.976 (inactive) | 0.607 (inactive) | -1.13 (inactive) | -0.6 (inactive) | -0.838 | 0.155 | 0.544 (inactive) | -0.765 | -1.54 | -5.52 (inactive) | -0.276 (inactive) | -0.406 (inactive)
COc1ccc([C@H]2OC[C@@H]3C[C@@H](Cc4ccccc4)C(=O)N32)cc1 | -0.384 | -3.32 (inactive) | 0.111 (inactive) | -0.431 (inactive) | -0.0513 (inactive) | -0.64 (inactive) | -0.562 (inactive) | -0.873 (inactive) | -0.219 | -0.0337 | 0.617 (inactive) | 0.0682 | 0.583 | -1.06 (inactive) | 0.375 (inactive) | 0.0727 (inactive)
